According to article PMC7862700, “An all-to-all approach to the identification of sequence-specific readers for epigenetic DNA modifications on cytosine”:

Key:
Test in all cases: DAPPL (digital affinity profiling via proximity ligation, sequencing); 10 mM Tris-HCl pH 7.5, 50 mM NaCl, 1 mM DTT, 4% glycerol, room temperature, 30 min; GST-TFs on glutathione beads, 16-mer random dsDNA library, 0.1% formaldehyde crosslink after washing; high values mean tight binding
Details in all cases: protein: recombinant; tags: N-terminal GST; dsDNA, one strand shown
FLI1 = molecular target: T1, FLI1 (Homo sapiens, UniProt Q01543 1-452)
T1 sequence: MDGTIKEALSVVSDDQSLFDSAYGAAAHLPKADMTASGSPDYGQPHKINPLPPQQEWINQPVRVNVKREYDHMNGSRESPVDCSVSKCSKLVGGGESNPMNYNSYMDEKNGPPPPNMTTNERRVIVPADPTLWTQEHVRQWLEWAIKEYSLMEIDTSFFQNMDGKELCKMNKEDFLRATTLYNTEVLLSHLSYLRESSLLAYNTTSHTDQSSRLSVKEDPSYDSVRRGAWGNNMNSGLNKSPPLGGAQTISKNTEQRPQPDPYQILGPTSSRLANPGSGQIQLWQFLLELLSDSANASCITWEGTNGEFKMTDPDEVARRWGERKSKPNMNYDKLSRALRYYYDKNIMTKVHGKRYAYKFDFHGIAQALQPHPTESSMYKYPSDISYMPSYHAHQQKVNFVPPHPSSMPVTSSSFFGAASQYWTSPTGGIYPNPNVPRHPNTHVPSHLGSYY
Summary of the method: (§1)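 Beads coated with glutathione captured GST-fused human transcription factors that had been expressed in yeast, and the factors were then given DNA barcodes and pooled with a tag-only sample. The pools were incubated with 200 nmole of a random double-stranded 16-mer DNA library in Tris/NaCl/DTT/glycerol buffer for 30 min at room temperature, washed, crosslinked with 0.1% formaldehyde and proximity-ligated with BsaI/T4 ligase at 37 °C for 1 h. PCR amplification and Illumina NextSeq500 sequencing came last. Binding signal is each hexamer's read frequency for a factor divided by its frequency for the tag-only sample.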

ELK1 = molecular target: T2, ELK1 (Homo sapiens, UniProt P19419 1-428)
T2 sequence: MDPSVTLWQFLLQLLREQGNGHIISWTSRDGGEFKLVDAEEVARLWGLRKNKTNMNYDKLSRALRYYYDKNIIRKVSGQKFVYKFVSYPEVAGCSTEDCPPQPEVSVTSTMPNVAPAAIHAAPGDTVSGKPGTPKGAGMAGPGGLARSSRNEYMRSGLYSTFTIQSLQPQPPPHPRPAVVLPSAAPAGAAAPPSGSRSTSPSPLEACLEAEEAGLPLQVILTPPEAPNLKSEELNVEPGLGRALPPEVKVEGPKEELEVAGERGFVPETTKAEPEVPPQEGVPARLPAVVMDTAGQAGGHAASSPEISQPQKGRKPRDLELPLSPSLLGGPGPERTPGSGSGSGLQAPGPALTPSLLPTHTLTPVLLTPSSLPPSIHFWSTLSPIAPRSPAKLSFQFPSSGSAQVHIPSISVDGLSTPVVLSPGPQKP
Summary of the method: as §1

GABPA = molecular target: T3, GABPA (Homo sapiens, UniProt Q06546 1-454)
T3 sequence: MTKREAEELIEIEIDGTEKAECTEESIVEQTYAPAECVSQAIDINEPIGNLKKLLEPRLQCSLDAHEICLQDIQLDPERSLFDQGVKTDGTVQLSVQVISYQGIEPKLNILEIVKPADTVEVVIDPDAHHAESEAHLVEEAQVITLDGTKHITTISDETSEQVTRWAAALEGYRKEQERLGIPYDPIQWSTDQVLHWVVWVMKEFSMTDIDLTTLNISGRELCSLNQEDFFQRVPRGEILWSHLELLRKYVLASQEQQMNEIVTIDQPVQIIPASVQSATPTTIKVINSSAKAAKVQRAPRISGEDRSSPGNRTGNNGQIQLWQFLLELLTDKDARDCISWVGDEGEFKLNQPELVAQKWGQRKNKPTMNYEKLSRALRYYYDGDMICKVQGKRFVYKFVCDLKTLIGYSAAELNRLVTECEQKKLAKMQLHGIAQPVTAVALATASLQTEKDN
Summary of the method: as §1

ERG = molecular target: T4, ERG (Homo sapiens, UniProt P11308 1-479)
T4 sequence: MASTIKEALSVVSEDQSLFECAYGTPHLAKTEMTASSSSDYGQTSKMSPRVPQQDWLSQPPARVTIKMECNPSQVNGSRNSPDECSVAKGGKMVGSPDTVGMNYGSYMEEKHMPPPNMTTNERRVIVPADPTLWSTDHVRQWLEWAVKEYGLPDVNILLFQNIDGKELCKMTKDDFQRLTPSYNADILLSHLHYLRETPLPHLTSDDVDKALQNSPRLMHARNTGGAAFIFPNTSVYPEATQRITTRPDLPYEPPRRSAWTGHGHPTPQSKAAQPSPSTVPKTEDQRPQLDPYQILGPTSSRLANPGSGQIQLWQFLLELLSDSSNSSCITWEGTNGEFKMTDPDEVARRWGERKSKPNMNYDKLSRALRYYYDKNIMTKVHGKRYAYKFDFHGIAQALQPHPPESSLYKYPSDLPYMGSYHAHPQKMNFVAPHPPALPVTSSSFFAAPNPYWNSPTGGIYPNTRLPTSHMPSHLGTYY
Summary of the method: as §1

ELF1 = ELF1 (Homo sapiens, UniProt P32519 1-619)
Sequence of ELF1 (P32519 whole entry): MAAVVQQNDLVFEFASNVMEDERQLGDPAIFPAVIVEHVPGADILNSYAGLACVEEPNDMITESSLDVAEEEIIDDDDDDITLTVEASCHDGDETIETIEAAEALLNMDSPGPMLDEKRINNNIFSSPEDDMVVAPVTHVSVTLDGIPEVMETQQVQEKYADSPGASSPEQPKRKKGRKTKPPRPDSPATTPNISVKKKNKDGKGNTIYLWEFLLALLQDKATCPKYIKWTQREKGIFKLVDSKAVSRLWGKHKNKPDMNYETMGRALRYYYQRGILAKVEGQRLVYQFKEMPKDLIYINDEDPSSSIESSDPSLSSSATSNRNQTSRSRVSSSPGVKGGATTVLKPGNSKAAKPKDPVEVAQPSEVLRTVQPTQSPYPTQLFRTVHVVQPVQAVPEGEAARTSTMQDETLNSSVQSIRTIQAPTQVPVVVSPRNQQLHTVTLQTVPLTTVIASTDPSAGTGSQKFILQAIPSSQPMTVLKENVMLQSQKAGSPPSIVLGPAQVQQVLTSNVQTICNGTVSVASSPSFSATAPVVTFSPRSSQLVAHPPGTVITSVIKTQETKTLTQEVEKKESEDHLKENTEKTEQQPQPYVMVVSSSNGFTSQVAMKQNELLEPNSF
Summary of the method: as §1

EHF = molecular target: T5, EHF (Homo sapiens, UniProt Q9NZC4 1-300)
T5 sequence: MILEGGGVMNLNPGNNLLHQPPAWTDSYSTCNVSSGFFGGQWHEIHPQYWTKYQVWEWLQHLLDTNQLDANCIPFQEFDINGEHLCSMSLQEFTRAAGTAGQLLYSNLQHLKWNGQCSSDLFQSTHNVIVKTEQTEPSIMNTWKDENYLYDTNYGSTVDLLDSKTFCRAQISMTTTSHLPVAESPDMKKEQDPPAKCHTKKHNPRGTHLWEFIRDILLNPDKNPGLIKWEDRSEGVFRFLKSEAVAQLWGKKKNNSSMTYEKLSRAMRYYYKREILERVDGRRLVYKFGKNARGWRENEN
Summary of the method: as §1

SPI1 = SPI1 (Homo sapiens, UniProt P17947 1-270)
Summary of the method: as §1

SPIB = SPIB (Homo sapiens, UniProt Q01892 1-262)
Sequence of SPIB (Q01892 whole entry): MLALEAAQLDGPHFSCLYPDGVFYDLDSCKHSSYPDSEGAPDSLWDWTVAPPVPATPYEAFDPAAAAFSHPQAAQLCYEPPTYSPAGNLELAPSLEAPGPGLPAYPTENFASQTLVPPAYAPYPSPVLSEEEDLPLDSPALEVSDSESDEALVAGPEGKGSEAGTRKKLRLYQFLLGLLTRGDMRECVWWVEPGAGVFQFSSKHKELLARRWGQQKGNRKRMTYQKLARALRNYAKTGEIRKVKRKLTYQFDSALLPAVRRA
Summary of the method: as §1

ELK3 = molecular target: T6, ELK3 (Homo sapiens, UniProt P41970 1-407)
T6 sequence: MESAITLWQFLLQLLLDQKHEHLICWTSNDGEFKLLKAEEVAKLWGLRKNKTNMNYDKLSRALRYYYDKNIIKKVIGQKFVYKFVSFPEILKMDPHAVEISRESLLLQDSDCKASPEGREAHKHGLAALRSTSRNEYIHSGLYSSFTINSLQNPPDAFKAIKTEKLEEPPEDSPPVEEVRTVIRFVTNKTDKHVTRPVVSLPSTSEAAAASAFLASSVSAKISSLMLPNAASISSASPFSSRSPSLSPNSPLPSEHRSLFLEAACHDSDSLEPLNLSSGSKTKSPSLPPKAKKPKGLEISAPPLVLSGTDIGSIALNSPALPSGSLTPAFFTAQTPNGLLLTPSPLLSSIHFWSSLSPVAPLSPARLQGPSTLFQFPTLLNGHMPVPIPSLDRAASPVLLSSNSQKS
Summary of the method: as §1

| Sequence | binding signal (FLI1) | binding signal (ELK1) | binding signal (GABPA) | binding signal (ERG) | binding signal (ELF1) | binding signal (EHF) | binding signal (SPI1) | binding signal (SPIB) | binding signal (ELK3) |
| --- | --- | --- | --- | --- | --- | --- | --- | --- | --- |
| CCGATA | 1.16 fold enrichment (6-mer frequency, TF over GST control) | 1.13 fold enrichment (6-mer frequency, TF over GST control) | 1.14 fold enrichment (6-mer frequency, TF over GST control) | 1.14 fold enrichment (6-mer frequency, TF over GST control) | 1.17 fold enrichment (6-mer frequency, TF over GST control) | 1.18 fold enrichment (6-mer frequency, TF over GST control) | 1.09 fold enrichment (6-mer frequency, TF over GST control) | 1.03 fold enrichment (6-mer frequency, TF over GST control) | 1.14 fold enrichment (6-mer frequency, TF over GST control) |
| TTAGTT | 1.36 fold enrichment (6-mer frequency, TF over GST control) | 1.38 fold enrichment (6-mer frequency, TF over GST control) | 1.18 fold enrichment (6-mer frequency, TF over GST control) | 1.24 fold enrichment (6-mer frequency, TF over GST control) | 1.31 fold enrichment (6-mer frequency, TF over GST control) | 1.3 fold enrichment (6-mer frequency, TF over GST control) | 1.27 fold enrichment (6-mer frequency, TF over GST control) | 1.31 fold enrichment (6-mer frequency, TF over GST control) | 1.31 fold enrichment (6-mer frequency, TF over GST control) |
| TGGACT | 1.19 fold enrichment (6-mer frequency, TF over GST control) | 1.27 fold enrichment (6-mer frequency, TF over GST control) | 1.25 fold enrichment (6-mer frequency, TF over GST control) | 1.18 fold enrichment (6-mer frequency, TF over GST control) | 1.26 fold enrichment (6-mer frequency, TF over GST control) | 1.3 fold enrichment (6-mer frequency, TF over GST control) | 1.18 fold enrichment (6-mer frequency, TF over GST control) | 1.41 fold enrichment (6-mer frequency, TF over GST control) | 1.2 fold enrichment (6-mer frequency, TF over GST control) |
| CCACTT | 1.86 fold enrichment (6-mer frequency, TF over GST control) | 1.86 fold enrichment (6-mer frequency, TF over GST control) | 1.81 fold enrichment (6-mer frequency, TF over GST control) | 2.02 fold enrichment (6-mer frequency, TF over GST control) | 1.85 fold enrichment (6-mer frequency, TF over GST control) | 1.93 fold enrichment (6-mer frequency, TF over GST control) | 2.41 fold enrichment (6-mer frequency, TF over GST control) | 1.74 fold enrichment (6-mer frequency, TF over GST control) | 1.83 fold enrichment (6-mer frequency, TF over GST control) |
